According to PubChem BioAssay AID540256 (National Center for Advancing Translational Sciences (NCATS), 2011):
In all, about 300,000 compounds went through this assay and about 3,700 (1.2%) were called active. A call without a number means that no potency is given here. About 20% were inconclusive and are not listed. Calls follow the shape of the full dose curve; tested in HEK293 cells. This excerpt belongs to a sample that is enriched for actives.

Assay: qHTS for Inhibitors of binding or entry into cells for Lassa Virus; also: nearly all actives have a fitted effect of over 50% in size
Settings: Lassa virus pseudotype entry inhibition, cell reporter; series mostly up to 37.9 µM
Potency is read from the fitted curve at half-maximal effect.

Row | Structure (SMILES) | Potency
1 | CC(=O)c1cccc(OCC(=O)OCC(=O)Nc2cc(S(=O)(=O)N3CCCCC3)ccc2C)c1 | inactive
2 | COc1ccccc1C(=O)Nc1ccc(Nc2ccccc2)cc1 | inactive
3 | CCOc1ccc(-n2c(O)c(/C=N/Nc3nnc(C)c(=O)[nH]3)c3ccccc3c2=O)cc1 | inactive
4 | O=[N+]([O-])c1ccc(C=Nc2ccc(Cl)cc2Cl)s1 | 16.4 µM (active)
5 | O=C(CCl)Nc1cccc(CP(=O)(c2ccccc2)c2ccccc2)c1 | 7.94 µM (active)
6 | COc1ccc(CCNS(=O)(=O)c2cc(-c3cc(C)no3)ccc2C)cc1OC | inactive
7 | N#CC1(Nc2ccc(-c3ccc(Cl)cc3)cc2)CCCC1 | inactive
8 | CC1(C)C/C(=N/Nc2ccc([N+](=O)[O-])cc2[N+](=O)[O-])C(C)(C)O1 | inactive
9 | COC(=O)c1cnc(N2CCN(c3ccccc3OC)CC2)c2ccccc12 | inactive
10 | CCOc1ccc(C(=O)NCC(=O)N2CCCCCCC2)cc1OCC | inactive
11 | Cc1ccc(-n2cnc3cc(C(=O)NCCC4=CCCCC4)ccc32)cc1Cl | inactive
12 | Cc1ccc(C(=O)NC(C)c2ccccc2)cc1Br (centres undefined) | 11.6 µM (active)
13 | c1ccc2c(c1)[I+]c1ccccc1-2 | 0.259 µM (active)
14 | COc1ccc(-c2csc(NC(=O)c3ccc(N4C(=O)CCC4=O)cc3)n2)cc1OC | inactive
15 | Cc1cc(Br)ccc1NC(=S)NC1CCCC1 | inactive
16 | COC(=O)C(C)Sc1nc2c(c(=O)n(C)c(=O)n2C)n1Cc1cccc(C)c1 (centres undefined) | inactive
17 | CCc1noc(C)c1C(=O)N1CCCC(N2CCN(c3ccc(F)cc3)CC2)C1 (centres undefined) | inactive
18 | Cc1ccc(Nc2nc(CSc3nnc(-c4ccncc4)n3-c3ccccc3C)cs2)cc1 | 8.91 µM (active)
19 | COCOCCn1cc(CN2CCS(=O)(=O)N(Cc3ccc(-c4cccc(N(C)C)c4)cc3)C(CC(C)C)C2=O)nn1 (centres undefined) | inactive
20 | CN(c1ccccc1)S(=O)(=O)c1cccc(C(=O)NNC(=O)c2ccncc2)c1 | inactive
21 | CCCC=Cc1ccc(CN2C(C(C)C)C(=O)N(Cc3cn(CC4CCCCC4)nn3)CCS2(=O)=O)cc1 (centres undefined) | 25 µM (active)
22 | O=C(O)c1ccc(N/N=C/c2cn(-c3ccccc3)nc2-c2cccs2)cc1 | 5.01 µM (active)
23 | CCC(=O)OCCNc1nc(-c2ccccc2)nc2ccccc12 | inactive
24 | O=S(=O)(Nc1ccc2ccccc2c1)N1CCCCC1 | inactive
25 | COc1cccc(NC(=O)C/C(C)=N/NC(=O)C2CCCCC2)c1 | inactive
26 | CC(C)CC(=O)NC(=S)NCc1ccccc1 | inactive

Row | Structure (SMILES) | Potency
27 | O=S(=O)(O)c1cc2onnc2c2ccccc12 | inactive
28 | CC(C)OCCCNC(=O)CN1C(=O)/C(=C/c2ccccc2F)Oc2ccccc21 | inactive
29 | COc1ccc(OC)c(Cc2cnc3nc(N)nc(N)c3c2C)c1 | 0.251 µM (active)
30 | O=C1NCC(Nc2ccccc2)C(=O)N1 (centres undefined) | inactive
31 | COc1cccc(CC(=NO)c2cccc(OC)c2)c1 | inactive
32 | CCOc1ccc(N(Cc2ccccc2)C(=O)c2nc(SCC)ncc2Cl)cc1 | inactive
33 | CCc1ccc(NC(=O)CN2CCC(C(=O)c3ccc(OC)cc3)CC2)cc1 | inactive
34 | COc1ccc(C(C(=O)NC2CCCCC2)N(C(=O)CCl)c2ccccc2Cl)cc1 (centres undefined) | inactive
35 | COC(=O)CC(CC(=O)OC)n1cccc1 | inactive
36 | Cc1ccc2oc(=O)c3cnn(CC(=O)N4CCN(c5cccc(Cl)c5)CC4)c3c2c1 | inactive
37 | O=C(CSc1nncs1)NC1CCCc2ccccc21 (centres undefined) | inactive
38 | O=C(Nc1ccc2nccnc2c1)c1ccco1 | inactive
39 | COc1ccc(N2CCN(C(=O)COC(=O)c3cccc(S(=O)(=O)Nc4ccccc4OC)c3)CC2)cc1 | inactive
40 | CCOc1ccc(-c2nnc(-c3ccco3)o2)cc1 | 5.8 µM (active)
41 | C/C(=N\NC(=O)c1cc(-c2ccc(O)cc2)nc2ccccc12)c1cccnc1 | inactive
42 | O=C(Nc1cccc(Br)c1)C1CC(=O)N(C2CCCC2)C1 (centres undefined) | inactive
43 | CC(=O)Nc1ccc(NC(=O)CS(=O)(=O)c2cn(CC(=O)N3CCCCC3)c3ccccc23)cc1 | inactive
44 | COC(=O)c1cc(C(=O)NC(C)C2CC3CCC2C3)cc([N+](=O)[O-])c1 (centres undefined) | inactive
45 | Cc1ccc(-c2csc(NC(=O)c3cccs3)n2)cc1 | inactive
46 | O=C(CN1CCN(C/C=C/c2ccccc2)CC1)Nc1ccc(F)cc1F | inactive
47 | COc1cc(N)c(Cl)cc1C(=O)OCC(=O)c1ccc2c(c1)NC(=O)CO2 | inactive
48 | COc1ccc(CNC(=O)/C(C#N)=C/c2cccc(OC)c2OC)cc1 | 3.55 µM (active)
49 | CC(=O)c1ccc(OC(NC(=O)Cc2ccccc2)C(Cl)(Cl)Cl)cc1 (centres undefined) | inactive
50 | Cc1cc2c(cc3c(SCc4nc(-c5ccccc5)oc4C)nnc(C)n32)o1 | inactive
51 | COCCN(CCOC)C(=S)Nc1ccccc1Cl | inactive
52 | C=C(C)COc1ccc(-c2n[nH]c(C)c2-c2ccccc2OC)c(O)c1 | 7.08 µM (active)

Row | Structure (SMILES) | Potency
53 | COc1ccc2nc(N3C(=O)C(O)=C(C(=O)c4ccco4)C3c3ccco3)sc2c1 (centres undefined) | inactive
54 | CCc1ccc(/C=N/NC(=O)c2ccc(OC3CCCC3)cc2)s1 | 2 µM (active)
55 | N#Cc1c(NC(=O)CSc2nc3ccccc3c(=O)n2Cc2ccco2)sc2c1CCCC2 | inactive
56 | CCC(=O)Nc1ccc2nc(SCC(=O)N3CCc4ccccc43)sc2c1 | inactive
57 | COc1ccc(Cl)cc1NC(=O)NCC1CCN(Cc2ccccc2F)CC1 | inactive
58 | Oc1cc2c(cc1O)CN(C(=S)NCCc1ccc(Cl)cc1)CCC2 | 11.6 µM (active)
59 | COc1ccc(C(=O)Nc2ccc(NC(=O)C(C)C)nc2)cc1 | inactive
60 | O=C(CSC(=S)N1CCOCC1)c1ccccc1 | 14.6 µM (active)
61 | COc1ccc2c(c1)C(=O)Nc1cc(Cl)ccc1N2 | inactive
62 | Cc1oc(-c2ccccc2)nc1Cn1c(SCc2cccc(C(F)(F)F)c2)nc2cccnc21 | inactive
63 | Cc1ccc(N(C(=O)c2sc(C)nc2C)C(C(=O)NC(C)(C)C)c2ccncc2)cc1 (centres undefined) | inactive
64 | O=C(Nc1nncs1)c1ccccc1NS(=O)(=O)c1cccs1 | inactive
65 | Nc1ncnc2c1cnn2C1CC(O)C(CO)O1 (centres undefined) | inactive
66 | CCOc1ccc(N(Cc2ccccc2)C(=O)c2nc(S(C)(=O)=O)ncc2Cl)cc1 | 2.51 µM (active)
67 | COc1ccc(C(=O)COC(=O)c2c(C)noc2C)cc1Cl | inactive
68 | COc1cc2cc(C(=O)N/N=C/c3cccc(OC)c3OC)[nH]c2cc1OC | inactive
69 | CN1CCN(CCCCOc2cccc3ccccc23)CC1 | inactive
70 | C[C@]12CCC(=O)C=C1C=CC1C2CC[C@@]2(C)C1CC[C@@]21CCC(=O)O1 (some centres undefined) | inactive
71 | O=C(NCCc1ccccc1)c1c[nH]c2ccc(F)cc2c1=O | inactive
72 | OC(COc1ccccc1)Cn1cc(Br)cn1 (centres undefined) | inactive
73 | CCCCOc1ccc(N(CC(=O)NCC2CCCO2)C(=O)CCC(=O)Nc2cc(C)ccn2)cc1 (centres undefined) | 23.1 µM (active)
74 | Cn1cc(C2OC(=O)c3ccccc32)c2ccccc21 (centres undefined) | inactive
75 | C/C(=N\NC(=O)c1ccccc1F)c1ccccn1 | 7.08 µM (active)
76 | Cc1ccc(NC(=O)c2ccc3[nH]c(C)cc(=O)c3c2)c(C)c1 | inactive
77 | Cc1noc(NS(=O)(=O)c2ccc(N/C=C/C(=O)c3ccccc3)cc2)c1C | inactive
78 | COc1ccccc1CNS(=O)(=O)c1cc(C(=O)NCc2ccccn2)c(Cl)cc1Cl | inactive

Row | Structure (SMILES) | Potency
79 | COc1ccc(CS(=O)/C(Cl)=C(/Cl)C(=O)Nc2ccc(OC)nc2)cc1 (centres undefined) | 3.98 µM (active)
80 | O=C(Cc1ccc(Br)cc1)N1CCN(c2ccccn2)CC1 | inactive
81 | CCc1ccc2nc(N(CCCN(C)C)C(=O)c3ccc4c(c3)OCCO4)sc2c1 | inactive
82 | COC(=O)Nc1nc2ccc(Sc3ccccc3)cc2[nH]1 | inactive
83 | CCN(CC)S(=O)(=O)c1ccc(N(C)Cc2cccc(OC)c2OC)nc1 | inactive
84 | CC1CN(C(=S)SCC(=O)c2ccccc2)CC(C)O1 (centres undefined) | inactive
85 | O=C(COC(=O)c1ccc(Oc2ccccc2)cc1)Nc1nnc(-c2ccccc2)o1 | inactive
86 | CCc1c(Nc2ccccc2Cl)nc(N)[nH]c1=O | inactive
87 | CC(C)(C)C(=O)COC(=O)c1cc(S(=O)(=O)N2CCCCC2)ccc1N1CCOCC1 | inactive
88 | OC(COc1ccccc1)CN1CCN(c2cccc(Cl)c2)CC1 (centres undefined) | inactive
89 | O=C(/C=C/c1ccccc1)c1ccccc1O | inactive
90 | CCCC(O)(c1ccccc1)C(c1ccccc1)c1ccccn1 (centres undefined) | inactive
91 | Cc1[nH]nc(-c2ccc(OCc3cnn(-c4ccccc4)c3)cc2O)c1Oc1ccc(Cl)cc1 | inactive
92 | COC(=O)CN(C(=S)Nc1ccc(Cl)cc1)C1CC(=O)N(c2ccc(OC)cc2)C1=O (centres undefined) | inactive
93 | Cc1cc(C)c(S(=O)(=O)NCC(c2ccc3c(c2)OCO3)N2CCOCC2)c(C)c1 (centres undefined) | inactive
94 | CN1C(c2ccc(F)cc2)=CS/C1=C(/C#N)c1nnc2n1-c1ccccc1SC2 | inactive
95 | Cc1cc(C)c2nc(-c3ccco3)cc(C(=O)O)c2c1 | inactive
96 | CC(CC(=O)N1CCN(c2ccccc2)CC1)S(=O)(=O)c1ccc2c(c1)NC(=O)CS2 (centres undefined) | inactive
97 | O=C1C2C3C=CC(C3)C2C(=O)N1c1ncc([N+](=O)[O-])s1 (centres undefined) | inactive
98 | CCCOc1ccc(C(=O)NCCc2ccccc2)cc1 | 2.51 µM (active)
99 | Cc1ccc(-n2c(/C=C/c3cccc(C(F)(F)F)c3)nc3ccccc3c2=O)cc1 | inactive
100 | CN(N)c1nc(N2CCCC2)nc(N2CCCC2)n1 | inactive
101 | COc1cccc(C(=O)OCc2cc(=O)oc3c(C)c(C)ccc23)c1OC | inactive
102 | Cc1ccc(CSCC(=O)N(C)CC(=O)Nc2cccc(F)c2)cc1 | inactive
103 | c1c2c(cc3sc(N4CCCCC4)nc13)OCCO2 | 1.58 µM (active)
104 | COc1ccc(C(=O)OCc2cc(=O)n3ccsc3n2)cc1F | inactive
